Records with an inconclusive call do not appear. Activity calls are given as the source filed them. Calls follow the shape of the dose curve; as a rule, active = well fitted cell-killing curve with a large enough effect; inconclusive = small, poorly fitted or top-dose-only effect, or effect the other way; inactive = flat fitted curve, though single readings scatter. Where a SMILES comes first, the peptide text is derived from it.
System: SKOV3
Test: Primary qHTS to identify gynecologic anti-cancer compounds using libraries of approved drugs and bioactive compounds (AID 1345084); also: nearly all actives have a fitted effect of over 55% in size
Settings: Gynecologic cancer cell panel viability, ATPlite luminescence, 48 h; series mostly up to 57.5 µM; activity change, negative = cytotoxicity: at the top concentration
How it was run: (§1)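 Luminescence from the ATPlite ATP-monitoring reagent indicates viable cell number; lower signal means cytotoxicity. Cells received compound 16 h after seeding and were exposed for 48 h across five concentrations.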
% is scaled to controls: 0 for no effect and ±100 for the full control effect.

Question: For CSCC[C@H](NC(=O)[C@H](CO)NC(=O)[C@H](CCC(=O)O)NC(C)=O)C(=O)N[C@H](C=O)CC(=O)O (Ac-ESMD-aldehyde), which activity change, negative = cytotoxicity is on record?
Answer: 3.55% [at 11.6 µM] (inactive)

Question: Which “activity change, negative = cytotoxicity” value does the source give for C=C(C(=O)OC)[C@]12O[C@@](C)(CC[C@@]3(O)/C(=C\C)C(=O)O[C@]3(C)C[C@@H]1OC(=O)C(CO)CN1CCCC1C(=O)O)CC2=O (stereo not given in full) here?
Answer: 4.34% [at 25.3 µM] (inactive)

Question: Which “activity change, negative = cytotoxicity” value does the source give for CC(=O)OCC(Cc1ccccc1)NC(=O)C(Cc1ccccc1)NC(=O)c1ccccc1 (stereo not given) here?
Answer: 7.94% [at 25.3 µM] (inactive)

Question: With C/C=C/C=C/C=C/C(=O)N(C)C(C(=O)NC(C)C(=O)N1CCCC1C(N)=O)C(C)C (stereo not given) as the molecule, how does the “activity change, negative = cytotoxicity” value read?
Answer: 8.78% [at 25.3 µM] (inactive)

Question: How did the “activity change, negative = cytotoxicity” value turn out when COC(=O)C[C@@H]1C(C(=O)O)=CO[C@@H](O[C@@H]2O[C@H](CO)[C@@H](O)[C@H](O)[C@H]2O)/C1=C\COC(=O)/C=C/c1ccc(O)c(OC)c1 was run?
Answer: -0.11% [at 25.3 µM] (inactive)

Question: For O=C(C1OC1/C=C/c1ccc2c(c1)OCO2)N1CCCCC1 (stereo not given), which “activity change, negative = cytotoxicity” value is on record?
Answer: -16.3% (inactive)

Question: CC1(C)C(=O)CCC2(C)C1C(O)C=C1COC(=O)C12O (stereo not given) was tested. Which “activity change, negative = cytotoxicity” value did it give?
Answer: 21.9% (inactive)

Question: Which “activity change, negative = cytotoxicity” value does the source give for COc1cc(CO)ccc1O[C@@H]1O[C@H](CO)[C@@H](O)[C@H](O)[C@H]1O here?
Answer: -4.32% [at 38.5 µM] (inactive)

Question: C=C(C(=O)O)C1CC(OC(=O)CC(C)CC)C2(C)CCCC(=C)C2C1 (stereo not given) was tested. Which “activity change, negative = cytotoxicity” value did it give?
Answer: -2.78% [at 38.5 µM] (inactive)

Question: For Cc1cc(OCCN2CCOCC2)nn1-c1ccc2ccccc2c1, which “activity change, negative = cytotoxicity” value is on record?
Answer: 8.89% (inactive)

Question: For CC(=O)O[C@@H]1C(=O)C(C)=C(CCC(C)CC(=O)O)[C@@]2(C)CCCC(C)(C)C12 (stereo not given in full), which “activity change, negative = cytotoxicity” value is on record?
Answer: 0% [at 38.5 µM] (inactive)

System: Tov-21-G
Test: as above
Settings: Gynecologic cancer cell panel viability, ATPlite luminescence, 48 h; series mostly up to 57.5 µM; activity change, negative = cytotoxicity: at the top concentration
How it was run: as §1

Question: Which “activity change, negative = cytotoxicity” value does the source give for CC(C)=CCC/C(C)=C/CO[C@@H]1O[C@H](CO[C@@H]2OC[C@](O)(CO)[C@H]2O)[C@@H](O)[C@H](O)[C@H]1O here?
Answer: 0.399% [at 25.3 µM] (inactive)

Question: For CC1C2=CC(=O)OC2(O)CC2C1C(O)CC1C(C)(CO)CCCC21C (stereo not given), which “activity change, negative = cytotoxicity” value is on record?
Answer: -2.6% [at 38.5 µM] (inactive)

Question: How did the “activity change, negative = cytotoxicity” value turn out when CC1CC(=O)[C@]2(O)C(C(=O)OCCc3ccc(O)c(O)c3)=CO[C@@H](O[C@@H]3O[C@H](CO)[C@@H](O)[C@H](O)[C@H]3O)[C@H]12 (stereo not given in full) was run?
Answer: 1.76% [at 25.3 µM] (inactive)

Question: COC(=O)C1=COC(OC2OC(CO)C(O)C(O)C2O)C2C(C)C(OC(=O)/C=C/c3ccc(O)cc3)C(O)C12 (stereo not given) was tested. Which “activity change, negative = cytotoxicity” value did it give?
Answer: -5.41% [at 25.3 µM] (inactive)

Question: With C[C@H](O)C(O)(C(=O)OCc1ccccc1NC(=O)CCC(N)C(=O)O)[C@H](C)O (stereo not given in full) as the molecule, how does the “activity change, negative = cytotoxicity” value read?
Answer: 5.33% [at 25.3 µM] (inactive)

Question: For CN[C@H](CNC(=O)N1CCC[C@@H]([C@@H](OCCNC(=O)OC)c2cccc(Cl)c2)C1)C[C@H]1CCCOC1, which “activity change, negative = cytotoxicity” value is on record?
Answer: 2.64% (inactive)

Question: Which activity change, negative = cytotoxicity does the source give for C/C=C(\C)C(=O)OC1CC2C(CC=C3CC(OC4CC(OC)C(OC5CC(OC)C(OC6CC(OC)C(OC7CC(OC)C(OC8CC(OC)C(OC9OC(CO)C(O)C(O)C9O)C(C)O8)C(C)O7)C(C)O6)C(C)O5)C(C)O4)CCC32C)C2(O)CCC(C(C)=O)C12C (stereo not given) here?
Answer: 2.5% [at 6.55 µM] (inactive)

Question: CC(C)=C1CC2[C@](C)(CC[C@@H](OC(=O)C3(C)OC3C)[C@@]2(C)O)CC1=O (stereo not given in full) was tested. Which “activity change, negative = cytotoxicity” value did it give?
Answer: -4.86% [at 38.5 µM] (inactive)

Question: Which “activity change, negative = cytotoxicity” value does the source give for Nc1ccc(-n2nc(C(F)(F)F)cc2C(F)(F)F)cc1 here?
Answer: -1.94% (inactive)

Question: How did the “activity change, negative = cytotoxicity” value turn out when COc1cc(C(C)=O)ccc1O[C@@H]1O[C@H](CO)[C@@H](O)[C@H](O)[C@H]1O was run?
Answer: 7.58% [at 38.5 µM] (inactive)

Question: For COc1cc(C(C)=O)ccc1O[C@@H]1O[C@H](CO[C@@H]2OC[C@@H](O)[C@H](O)[C@H]2O)[C@@H](O)[C@H](O)[C@H]1O, which “activity change, negative = cytotoxicity” value is on record?
Answer: -0.601% [at 25.3 µM] (inactive)

Question: COc1cc(C(O)C2COC(c3ccc(OC4OC(CO)C(O)C(O)C4O)c(OC)c3)C2CO)ccc1O (stereo not given) was tested. Which “activity change, negative = cytotoxicity” value did it give?
Answer: 5.69% [at 25.3 µM] (inactive)

Question: For C=C1CC2C3(C)C(O)CC(=O)C(C)(C)C3C(O)C(OC(C)=O)C2(C)C2C(=O)OC(C)(C(=O)OC)C(=O)C12C (stereo not given), which “activity change, negative = cytotoxicity” value is on record?
Answer: -7.46% [at 25.3 µM] (inactive)

Question: For CC(C)C(O)(CO)CCO[C@@H]1O[C@H](CO[C@H]2OC[C@](O)(CO)[C@H]2O)[C@@H](O)[C@H](O)[C@H]1O (stereo not given in full), which “activity change, negative = cytotoxicity” value is on record?
Answer: 1.85% [at 25.3 µM] (inactive)

Question: Which activity change, negative = cytotoxicity does the source give for C/C=C(\C)C(=O)OC[C@H]1O[C@@H](O[C@H]2[C@@H](O[C@H]3O[C@H](COC(=O)/C(C)=C/C)[C@@H](O)[C@H](O)[C@H]3O[C@@H]3O[C@H](CO)[C@@H](O)[C@H](OC(=O)/C(C)=C/C)[C@H]3O)O[C@H](COC(=O)/C(C)=C/C)[C@@H](O)[C@@H]2O)[C@H](O)[C@@H](O)[C@@H]1O here?
Answer: 2.42% [at 11.6 µM] (inactive)

Question: How did the “activity change, negative = cytotoxicity” value turn out when CCC(C)/C=C(C)/C=C/C1=CC2=C(Cl)C(=O)C(C)(OC(C)=O)C(=O)C2=CN1C(CCC(=O)O)C(=O)O (stereo not given) was run?
Answer: -5.49% [at 25.3 µM] (inactive)

Question: Cc1ccccc1-c1cc(N2CCN(C)CC2)ncc1N(C)C(=O)C(C)(C)c1cc(C(F)(F)F)cc(C(F)(F)F)c1 was tested. Which “activity change, negative = cytotoxicity” value did it give?
Answer: 0.537% (inactive)

Question: How did the “activity change, negative = cytotoxicity” value turn out when C[C@H]1CC(=O)C2=C(C1)C(O)C(O)[C@@]1(O)[C@H]2C(=O)c2cccc(O)c2[C@@H]1O (stereo not given in full) was run?
Answer: -1.26% [at 38.5 µM] (inactive)

Question: How did the activity change, negative = cytotoxicity turn out when C[C@@H]1O[C@@H](O[C@H]2[C@H](OC(=O)[C@]34CCC(C)(C)C[C@H]3C3=CCC5[C@@]6(C)C[C@@H](O)[C@@H](O)[C@@](C)(CO)C6[C@H](O)C[C@@]5(C)[C@]3(C)CC4)OC[C@H](O)[C@@H]2O)[C@H](O)[C@H](O)[C@H]1O[C@@H]1OC[C@@H](O)[C@H](O[C@H]2O[C@H](C)[C@@H](O)[C@H](O)[C@@H]2O)[C@H]1O (stereo not given in full) was run?
Answer: 0.722% [at 11.6 µM] (inactive)

Question: Which “activity change, negative = cytotoxicity” value does the source give for C/C(=C\CC/C(C)=C/CC[C@]1(C)CCc2cc(O)cc(C)c2O1)CC/C=C(\C)C(=O)O here?
Answer: -18.7% [at 25.3 µM] (inactive)

Question: For C=C1CC23CC1CCC2C12OC(=O)C(C)(C(O)CC1O)C2C3C(=O)O (stereo not given), which “activity change, negative = cytotoxicity” value is on record?
Answer: 7.27% [at 38.5 µM] (inactive)

Question: For C=C(C)[C@@H]1CC[C@]2(CO)CC[C@]3(C)[C@H](CC[C@@H]4[C@@]5(C)CC[C@H](O)C(C)(C)[C@@H]5CC[C@]43C)[C@@H]12, which “activity change, negative = cytotoxicity” value is on record?
Answer: -0.967% [at 25.3 µM] (inactive)

Question: With COc1ccnc(CCc2nc3ncccc3[nH]2)c1 as the molecule, how does the “activity change, negative = cytotoxicity” value read?
Answer: 0.942% (inactive)

Question: Cc1c(NC(=O)N2CCOCC2)ccc2c1c1ccccc1n2C(C)C was tested. Which “activity change, negative = cytotoxicity” value did it give?
Answer: 12.5% (inactive)

Question: With CC[C@@H](C)[C@H](N)C(=O)N1Cc2ccccc2C1 as the molecule, how does the “activity change, negative = cytotoxicity” value read?
Answer: 11.7% (inactive)

Question: CC1(O)CC(O)C2C(C(=O)O)=COC(OC3OC(CO)C(O)C(O)C3OC(=O)/C=C/c3ccc(O)cc3)C21 (stereo not given) was tested. Which “activity change, negative = cytotoxicity” value did it give?
Answer: 2.88% [at 25.3 µM] (inactive)

Question: With COc1cc(Cc2cnc(N)nc2N)c(C(C)C)cc1OC as the molecule, how does the “activity change, negative = cytotoxicity” value read?
Answer: -2.91% (inactive)

Question: For C=C1CCC2(C(=O)OC3OC(CO)C(O)C(O)C3O)CCC3(C)C(=CCC4C5(C)CCC(OC6OC(CO)C(OC7OC(C)C(O)C(O)C7O)C(OC7OCC(O)C(O)C7O)C6O)C(C)(C)C5CCC43C)C2C1 (stereo not given), which activity change, negative = cytotoxicity is on record?
Answer: 0.21% [at 11.6 µM] (inactive)

Question: How did the activity change, negative = cytotoxicity turn out when CSCC[C@H](NC(=O)[C@H](CO)NC(=O)[C@H](CCC(=O)O)NC(C)=O)C(=O)N[C@H](C=O)CC(=O)O (Ac-ESMD-aldehyde) was run?
Answer: -0.444% [at 11.6 µM] (inactive)

Question: For C=C(C(=O)OC)[C@]12O[C@@](C)(CC[C@@]3(O)/C(=C\C)C(=O)O[C@]3(C)C[C@@H]1OC(=O)C(CO)CN1CCCC1C(=O)O)CC2=O (stereo not given in full), which “activity change, negative = cytotoxicity” value is on record?
Answer: 6.83% [at 25.3 µM] (inactive)

Question: How did the “activity change, negative = cytotoxicity” value turn out when CC(=O)OCC(Cc1ccccc1)NC(=O)C(Cc1ccccc1)NC(=O)c1ccccc1 (stereo not given) was run?
Answer: 9.08% [at 25.3 µM] (inactive)

Question: For C/C=C/C=C/C=C/C(=O)N(C)C(C(=O)NC(C)C(=O)N1CCCC1C(N)=O)C(C)C (stereo not given), which “activity change, negative = cytotoxicity” value is on record?
Answer: 0.406% [at 25.3 µM] (inactive)

Question: How did the “activity change, negative = cytotoxicity” value turn out when COC(=O)C[C@@H]1C(C(=O)O)=CO[C@@H](O[C@@H]2O[C@H](CO)[C@@H](O)[C@H](O)[C@H]2O)/C1=C\COC(=O)/C=C/c1ccc(O)c(OC)c1 was run?
Answer: 10.9% [at 25.3 µM] (inactive)

Question: With O=C(C1OC1/C=C/c1ccc2c(c1)OCO2)N1CCCCC1 (stereo not given) as the molecule, how does the “activity change, negative = cytotoxicity” value read?
Answer: -1.88% (inactive)

Question: With CC1(C)C(=O)CCC2(C)C1C(O)C=C1COC(=O)C12O (stereo not given) as the molecule, how does the “activity change, negative = cytotoxicity” value read?
Answer: 2.45% (inactive)

Question: With COc1cc(CO)ccc1O[C@@H]1O[C@H](CO)[C@@H](O)[C@H](O)[C@H]1O as the molecule, how does the “activity change, negative = cytotoxicity” value read?
Answer: 7.71% [at 38.5 µM] (inactive)

Question: For C=C(C(=O)O)C1CC(OC(=O)CC(C)CC)C2(C)CCCC(=C)C2C1 (stereo not given), which “activity change, negative = cytotoxicity” value is on record?
Answer: -0.476% [at 38.5 µM] (inactive)

Question: For Cc1cc(OCCN2CCOCC2)nn1-c1ccc2ccccc2c1, which “activity change, negative = cytotoxicity” value is on record?
Answer: -0.085% (inactive)

Question: Which “activity change, negative = cytotoxicity” value does the source give for CC(=O)O[C@@H]1C(=O)C(C)=C(CCC(C)CC(=O)O)[C@@]2(C)CCCC(C)(C)C12 (stereo not given in full) here?
Answer: 0.396% [at 38.5 µM] (inactive)

Source: PubChem BioAssay (NCATS)
